# Measured values published in ChEMBL document CHEMBL3988442, “University of Dundee, Small-Polar-MMV Screening Library” (2021).
# About 13,000 (27%) of roughly 48,000 compounds showed an effect of 50% or more. The list shows a part of the results.
# Test system: Wolbachia pipientis
# Assay: Anti-Wolbachia Cell-Based Screen
# Type: functional
# Set-up: scale not given: in the data most compounds retested in dose-response had high values
# Conditions: 5 µM
row,SMILES,Percent Effect [%]
1,Cc1ccc(-n2ccc3nc(N4CCCC4)ncc3c2=O)cc1C,-4.635
2,COc1ccc(Br)c(C(=O)N2CCCC(c3nc(C)no3)C2)c1 (stereo not drawn),-8.45
3,CC(NC1(CNC(=O)NC2CC2)CCOCC1)c1ccccc1 (stereo not drawn),5.387
4,CC(C)c1nn(C)c(N2CCOCC2)c1CN[C@H](C)CO,-7.825
5,CCC1=N[C@@]2(CC[C@@H]3CN(Cc4ccc(C)cc4)C[C@@H]32)C(=O)N1C.O=C(O)C(F)(F)F,81.5
6,CC(C)(C)C(=O)NCCC(=O)NS(=O)(=O)c1cccc(C#N)c1,-5.738
7,O=C(NCc1cccnc1N1CCCCC1)c1ccc2[nH]nnc2c1,79.06
8,CS(=O)(=O)Cc1cccc(C(=O)N2CCCC(n3cccn3)C2)c1 (stereo not drawn),7.401
9,CC(C)Nc1nc2c(c(NC3CC3)n1)CCN(Cc1nccn1C)CC2.O=C(O)C(F)(F)F,5.459
10,Cc1cc(C)n(CCC(=O)N2CCCCC2c2nccs2)n1 (stereo not drawn),97.13
11,CC1(C)COCCN1C(=O)CCc1nc(-c2ccncc2)no1,14.72
12,Fc1cccc(CN2CCO[C@H]3[C@@H](OCc4ccccn4)CC[C@@H]32)c1,10.15
13,CCCc1nc(C(=O)N2CCN(C(=O)OC)CC2)cs1,-2.631
14,CC(=O)c1cnc(NCCCN2CCOCC2)nc1C,89.28
15,CC(O)CN1CCN(Cc2coc(-c3ccc(Cl)cc3)n2)CC1 (stereo not drawn),105.9
16,Cc1ccnc(CC(C)N(C)c2cc(CCN)nc(C)n2)c1 (stereo not drawn),-16.25
17,Cc1ccccc1S(=O)(=O)Cc1nsc(N(C)C)n1,-10.46
18,Cn1cc(C[C@H]2[C@@H](O)CCN2C(=O)c2ccc[nH]2)cn1,-3.734
19,Cc1noc([C@@H]2C[C@@H]3CCN(CC4CCOCC4)C[C@H]3O2)n1.O=C(O)C(F)(F)F,8.264
20,CCc1nn(C)c(Cl)c1CN1CCN(c2ccc(C(N)=O)cn2)CC1,-7.307
21,NCC1CCN(C2CCN(c3ccc(-c4ccco4)cc3)CC2)C1 (stereo not drawn),-12.7
22,Cc1occc1C(=O)N1C[C@@H](C(=O)NCc2ccco2)C[C@H]2OCC[C@H]21,100.5
23,CNC(=O)C1(c2cnccn2)CCCN1C(=O)c1ccc(F)cc1 (stereo not drawn),95.13

row,SMILES,Percent Effect [%]
1,CCCn1ncc(CN(Cc2cccnc2)Cc2cccs2)c1C,103.6
2,O=C(O)C(F)(F)F.O=C(O)C(F)(F)F.O=C([C@H]1CN(Cc2nccs2)C[C@H]2OCC[C@@H]12)N1CCCCO1,-13.3
3,Cc1cnn(CCNCCCOc2ccccc2)c1,2.655
4,CNC(=O)c1ccc(CNC(=O)c2cc(C(C)C)n(C)n2)cc1,-0.9811
5,CS(=O)(=O)CCNC(=O)Nc1sc2ccccc2c1Cl,-6.956
6,O=C(C1CCOC1)N1CCN(Cc2cccnc2)c2ncccc2C1 (stereo not drawn),79.91
7,Cl.Cl.Cn1cc(C(=O)NCc2cncc3c2CCN(CC2CC2)C3)cn1,108.8
8,COCc1ccccc1C(=O)N1CCn2c(nnc2C(C)C)C1,6.004
9,Cc1ccccc1C1CCN(CCNC(=O)CS(C)(=O)=O)C1 (stereo not drawn),-1.802
10,CN(C)C(=O)CO[C@H]1CN(Cc2ccc(F)cc2)[C@@H]2CCCO[C@H]12.O=C(O)C(F)(F)F,-2.214
11,CCCNC(=O)c1ccc2c(c1)C(=O)N(CC(C)C)C2=O,12.13
12,COc1cccc(-c2n[nH]cc2C(=O)NC(C)c2n[nH]c(C)n2)c1 (stereo not drawn),6.595
13,Cc1nc(C)n(CC2CCCN(CCC(=O)NC3CCCC3)C2)n1 (stereo not drawn),114.2
14,O=C(c1ccco1)N1CCOCC2(C1)CN(c1ccoc1)C(=O)CO2 (stereo not drawn),100.8
15,Cc1ccc(Cl)cc1NS(=O)(=O)c1cc(C(N)=O)n(C)c1,-91.07
16,Cc1cc(C(=O)N[C@H](C)c2onc(-c3cccnc3)c2C(=O)O)c(C)o1.Cl,-10.14
17,Cc1ccc(CN2CCOC3(COCCN(Cc4ccncc4)C3)C2)o1.O=C(O)C(F)(F)F.O=C(O)C(F)(F)F.O=C(O)C(F)(F)F (stereo not drawn),-16.88
18,COc1cccc(NC(=O)N2CCC(O)(C(F)(F)F)C2)c1 (stereo not drawn),-18.52
19,CN(C)C(=O)c1cccnc1N1CCOC(c2ccc(Cl)cc2)C1 (stereo not drawn),7.498
20,CCNc1ncc(C2CC(=O)Nc3c2cnn3Cc2ccncc2)cn1 (stereo not drawn),0.3044
21,Cn1cnnc1C1CCCN(C(=O)c2cc(C3CC3)on2)C1 (stereo not drawn),107.9
22,O=C(C1CCCC1)N1CCC(c2n[nH]c3nccnc23)CC1,136.1
23,Cn1nccc1CCC(=O)N1CCCC(Cc2cccnc2)C1 (stereo not drawn),92.49

row,SMILES,Percent Effect [%]
1,O=C(O)c1ccnc(-c2ccnc(NCCc3cscn3)n2)c1,6.299
2,Cc1ccc(NC2(C(=O)NCc3c(C)n[nH]c3C)CCCC2)cc1,1.889
3,Cc1noc(C)c1-c1cc(CCC2CN(C(=O)C(C)C)CCO2)ncn1 (stereo not drawn),137.5
4,Cc1onc(N)c1S(=O)(=O)N1CCCCC1C (stereo not drawn),-5.745
5,CSc1ccc(CNC2CCCc3c2cnn3C)cc1.Cl (stereo not drawn),78.82
6,Cc1sc2nc(CCN)nc(N3CCN(S(C)(=O)=O)CC3)c2c1C,5.151
7,COc1ccccc1OC1CCN(C(=O)c2cccc(O)c2C)CC1,0.8848
8,O=C(c1ccnnc1)N1CC[C@H](OCC2CC2)[C@@H]1Cc1ccncc1,0.4029
9,Cc1ncc(C(=O)N2CCC(N3C[C@@H](C)O[C@@H](C)C3)CC2)c(=O)[nH]1,-16.5
10,CC1c2cc(F)ccc2CCN1CCCS(=O)(=O)C(C)C (stereo not drawn),-15.92
11,O=C1N(CC2CC2)CCCC1(O)CN1CCc2[nH]ncc2C1 (stereo not drawn),-6.967
12,COC(=O)Cc1cccc(NC(=O)Cc2cc(C)[nH]n2)c1,1.53
13,CCN(CC)C(=O)CCNC(=O)Cc1nc(-c2ccco2)oc1C,11.44
14,COCC1CN(S(=O)(=O)c2cccs2)Cc2ncnn2C1 (stereo not drawn),-4.986
15,Cc1ccc(C(=O)N2Cc3c(CN4CCCCC4)nn(C)c3C2)cc1C.O=C(O)C(F)(F)F,-1.924
16,CC[C@H]1COCCN1C(=O)c1cnc(C(C)C)nc1C,-0.1974
17,O=C(NCCCn1ccnc1)N1CCCC1c1cccs1 (stereo not drawn),8.272
18,CCc1nnc2n1CCN(Cc1noc(-c3cccc(C)c3)n1)C2,-12.68
19,CC(C)N1CC(C(=O)NCCc2csc(-c3ccncc3)n2)CC1=O (stereo not drawn),2.271
20,O=C(CCC(=O)N1CCc2ccccc2C1)c1cccs1,11.35
21,O=C(c1cc(Cl)c(Br)[nH]1)N1CCN(Cc2ccco2)CC1,4.507
22,CCOc1cccc(CCNC(=O)Cc2cccc(O)c2)n1,19.48
